About 83,000 compounds went through this panel and 20% of them were active in at least one assay; those are over-represented in the sample as a whole.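 How to read the values: 0–100, growth inhibition (40 = 60% inhibited); 0, no net growth; -100 to 0, cell death (-40 = 40% of starting cells died; -100 = all dead).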 Activity calls are given as the source filed them. How the source made its calls: active means growth percent below 10; inactive means the rest.
Each compound was assayed on LOX IMVI melanoma (assay: NCI-60 one-dose screen, 48 h (100 = growth as untreated, 0 = no growth, -100 = all killed)). Details: 10 µM unless noted.

Compound | growth
Fc1ccc(C2=NN(c3ccccc3)C(c3sc(N(CCCl)CCCl)nc3Cl)C2)cc1 (stereo not given) | 83.2% (inactive)
CC[C@H](C)[C@H](NC(=O)Nc1ccccc1)C(=O)N(C)[C@H](C[C@@H](OC(C)=O)c1nc(C(=O)N[C@@H](Cc2ccccc2)C[C@H](C)C(=O)OC)cs1)C(C)C | 23.9% (inactive)
c1ccc(CCN2CCCCC2Cc2ccccc2)cc1 (stereo not given) | 90.9% (inactive)
CC(=O)O[C@H]1CCC2(C)C(=CCC3C2CCC2(C)/C(=N/OC(=O)c4ccc(N(CCCl)CCCl)cc4)CCC32)C1 (stereo not given in full) | 5.24% (active)
O=C(N/N=C/c1ccc(N(CCCl)CCCl)cc1)c1cc(=O)[nH]c(=O)[nH]1 | 93.4% (inactive)
O=[As]c1ccc(C(=O)c2ccc(Oc3ccccc3)cc2)cc1 (stereo not given) | -91.2% (active)
O=[N+]([O-])c1cc([N+](=O)[O-])c(Cl)c(Cl)c1Cl | -62.6% (active)
Cc1cc(NC(=O)NCCOc2ccc(N3C(N)=NC(N)=NC3(C)C)cc2Cl)ccc1S(=O)(=O)F | 12.8% (inactive)
COc1ccc2c(c1)NC1=C(C(=O)OC1)C2c1cc(OC)c(OC)c(OC)c1 (stereo not given) | 11.9% (inactive)
C=CCc1ccc(OC(=O)Cc2ccccc2)c(OC)c1 | 93.6% (inactive)
CC(C)(O)/C=C/C(=O)[C@](C)(O)[C@H]1[C@H](O)C[C@@]2(C)[C@@H]3CC=C4[C@@H](C=C(O)C(=O)C4(C)C)[C@]3(C)C(=O)C[C@]12C | -59.6% (active)
C[C@]12CCc3sc(-c4ccc(Cl)cc4)nc3C1=CC[C@@H]1[C@@H]2CC[C@]2(C)C(=O)CC[C@@H]12 | 55.1% (inactive)
C=CCC1(CC)C(=O)NC(=S)NC1=O | 97.2% (inactive)
NC(Cc1ccc2c(c1)OCO2)c1ccc2c(c1)OCO2 (stereo not given) | 99.8% (inactive)
O=C(CF)N(O)c1ccc(/C=C/c2ccccc2)cc1 | 39.8% (inactive)
COc1ccc(/C=C(/C(=O)N2CCCC2)c2cc(OC)c(OC)c(OC)c2)cc1N | 35.3% (inactive)
Nc1nc(N)c(-c2ccc(Cl)c(Cl)c2)c(/C=C/c2ccc(S(=O)(=O)F)cc2)n1 | 69.1% (inactive)
Nc1c(Br)cc([N+](=O)[O-])cc1[N+](=O)[O-] | 103% (inactive)
Oc1ccc(O)c2c1C1(Cl)C(Cl)=C(Cl)C2(Cl)C1(Cl)Cl | 43.1% (inactive)
CN(C)P1(N(C)C)=NP(N(C)C)(N(C)C)=NP(N(C)C)(N(C)C)=N1 | 92.7% (inactive)

Compound | growth
CCCCNCCc1ccccn1 | 97.1% (inactive)
CNC(=O)Oc1cccc(OC)c1 | 100% (inactive)
C=C=[CH][Sn]([c]1ccccc1)([c]1ccccc1)[c]1ccccc1 | -77.2% (active)
NC(=O)SCC(=O)Nc1ccc([As](=O)(O)O)cc1 | 68.8% (inactive)
C[C@]12CC[C@H]3[C@@H](C[C@@H]4N=C(c5ccc(O)cc5)S[C@@]45C[C@H](O)CC[C@]35C)[C@@H]1CC[C@@H]2O | 25.4% (inactive)
CC1(C)N=C(N)N=C(N)N1c1ccc(CCCCc2ccc(S(=O)(=O)F)cc2)cc1 | 15.2% (inactive)
Nc1c(Br)cc2c3c(cccc13)-c1ccccc1-2 | 53.7% (inactive)
COc1cc2c(cc1OC)CN(C)C(C)C2 (stereo not given) | 95.1% (inactive)
CC(C)C1c2ccc(O)cc2Oc2nc(N)c(C#N)c(N)c21 (stereo not given) | 103% (inactive)
c1ccc2nc(OCCN3CC3)ccc2c1 | 86.3% (inactive)
CC1(C)N=C(N)N=C(N)N1c1ccc(CNC(=O)Nc2ccc(S(=O)(=O)F)c(Cl)c2)c(Cl)c1 | 11.9% (inactive)
c1ccc(-c2ccc3ccccc3[o+]2)cc1 | 82.2% (inactive)
CSc1ccccc1NP1(=O)OCC(C)([N+](=O)[O-])CO1 (stereo not given) | 97.3% (inactive)
CC1COC(=O)C1 (stereo not given) | 100% (inactive)
C[CH2][Pb]([CH2]C)([CH2]C)[O]C(=O)COc1ccccc1 | -35.8% (active)
COc1ccc(/C=C\c2cc(OC)c(OC)c(OC)c2)cc1N/C=C\C(=O)c1c[nH]c2ccccc12 | 19.6% (inactive)
CCCC(C)(C)c1ccc2c(c1)OC(C)(C)[C@@H]1CC=C(C)C[C@@H]21 | 96.3% (inactive)
OC1(c2ccc(Cl)cc2Cl)c2ccccc2C2=NCCN21 (stereo not given) | 90.7% (inactive)
CC1(CF)NC(=O)NC1=O (stereo not given) | 100% (inactive)
O=C(Nc1ccc(S(=O)(=O)F)cc1)Oc1ccccc1 | 95.1% (inactive)

— PubChem BioAssay (NCI)
